# Hits are enriched below; roughly 0.86% of the tested compounds scored in any of these assays.
# AmpC no deterg: inhibitors of E. coli AmpC beta-lactamase without detergent; P00811; Potency, µM (doses to about 57.1 µM), most hits filed as inhibitors; hit rate 0.52% among 330,000; AmpC nitrocefin hydrolysis, absorbance 480 nm, 0.0001% Triton; also: nearly all actives have a fitted effect of over 20% in size
# Target sequence (P00811 whole entry, looked up): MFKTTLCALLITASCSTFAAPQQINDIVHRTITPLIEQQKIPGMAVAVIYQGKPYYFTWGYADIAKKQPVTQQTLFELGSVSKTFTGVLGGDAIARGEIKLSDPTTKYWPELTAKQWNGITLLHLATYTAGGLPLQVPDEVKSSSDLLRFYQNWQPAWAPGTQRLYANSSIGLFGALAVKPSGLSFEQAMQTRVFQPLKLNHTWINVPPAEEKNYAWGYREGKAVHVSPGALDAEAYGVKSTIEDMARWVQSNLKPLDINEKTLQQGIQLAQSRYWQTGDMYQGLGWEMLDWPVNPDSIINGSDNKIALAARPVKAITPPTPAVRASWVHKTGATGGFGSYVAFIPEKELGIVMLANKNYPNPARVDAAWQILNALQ
#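 20 mM phosphate pH 7.0 + 0.01% (detergent screen) or 0.0001% Triton X-100; 5.3 nM AmpC reagent; cpd preinc 15 min RT; nitrocefin (800 uM stock) to start; A480 q20 s × 4 min; Activity was normalised to no-enzyme and no-compound control wells.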
# AMA1 RON2 block: AMA1-RON2 (P. falciparum) interaction inhibition. AlphaScreen AMA1-biotinylated RON2 peptide binding. Potency, µM (top dose mostly 58.2 µM), actives largely listed as inhibitors. hit rate 0.2% among 360,000. AID 720542; also: nearly all actives have a fitted effect of over 45% in size
#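 AMA1 (3D7) with his tag at 25 nM final met compounds first, then biotinylated RON2 peptide at 25 nM; detection used donor plus acceptor beads, 10 µg/mL apiece, read by AlphaScreen after 30 min at room temperature.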
# AmpC inh detg: blocks E. coli AmpC beta-lactamase in detergent assay; AID 485294; Potency, µM (series often up to 114 µM), actives largely listed as inhibitors; hit rate 0.041% among 370,000; AmpC hydrolysis of nitrocefin, absorbance 480 nm, 0.01% Triton; also: nearly all actives have a fitted effect of over 25% in size
#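 20 mM phosphate pH 7.0 + 0.01% (detergent screen) or 0.0001% Triton X-100; 5.3 nM AmpC reagent; cpd preinc 15 min RT; nitrocefin (800 uM stock) to start; A480 q20 s × 4 min; Activity was normalised to no-enzyme and no-compound control wells.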
# NS1 function inh: influenza NS1 inhibition; hit rate 0.4% among 270,000; Potency, µM (top dose mostly 46.1 µM); AID 2326; calls by dose curve; also: actives are rising curves; nearly all actives have a fitted effect of over 50% in size
#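 A cell-based growth assay was used: compounds that relieve NS1-induced slow growth of budding yeast raise OD600. Assay medium was yeast nitrogen base with ammonium sulphate and -URA supplement, pH 6.0, with 2% galactose.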
# NS1 inh valid: influenza NS1 function inhibition validation | shares compounds with NS1 function inh | influenza NS1 function cell assay, 15-point titration | activity change, negative = inhibition, % at 32.9 µM | 1,400 tested, under 10 active; calls by dose curve
# PR8 titer: reduces influenza A/PR/8/34 replication in MDCK cells; shares compounds with NS1 function inh; MDCK infected influenza A/PR/8/34, virus titer TCID50; stronger effect = lower value; virus titer (log TCID50), log10 TCID50 at 5 µM; hit rate 30% among 95; AID 504647; call rule not given here
# Hits are given with their value; 0 = inactive; ? = inconclusive; - = no result given; [ ] = dose if it differs, or a comment. Unless noted, calls follow the shape of the dose curve; as a rule, active = well fitted curve in the direction sought with a large enough effect; inconclusive = small, poorly fitted or top-dose-only effect, or another doubt; inactive = no such curve, though single readings can be large; an effect the other way counts as inactive or inconclusive.
SMILES,AmpC no deterg,AMA1 RON2 block,AmpC inh detg,NS1 function inh,NS1 inh valid,others
CC(=O)N1CCCc2cc(S(=O)(=O)N(C)CC(=O)Nc3cccc(C)c3C)ccc21,-,-,0,-,-,
CCOC(=O)C1CCCN(C(=O)c2ccc(F)c(C)c2)CC1 (stereo not given),-,0,-,-,-,
Cc1ccc(N(CC(=O)N/N=C/c2ccco2)S(=O)(=O)c2ccccc2)cc1,0,0,0,11µM,0,PR8 titer=0
CC1(C)Cc2c(C#N)c(N3CCN(C(=O)c4ccco4)CC3)nc(-c3ccco3)c2CS1,0,?,0,7.94µM,0,
CCOC(=O)C1=C(c2ccccc2)N=c2s/c(=C\c3cc(OC)c(OC)c(OC)c3)c(=O)n2C1c1cccs1 (stereo not given),0,0,0,22µM,0,
CC(C)C[C@H](NC(=O)c1nc[nH]c1C(=O)NC(c1ccccc1)c1ccccc1)C(=O)OC(C)(C)C,0,0,0,10µM,0,
CN(N=O)c1cc(O)ccc1O,-,-,-,17.8µM,?,
O=C(CSc1nc(=O)n(Cc2ccco2)c2c1CCC2)Nc1cccc(F)c1,-,-,0,-,-,
COc1cc(/C=N/n2c(-c3n[nH]c4c3CCC4)n[nH]c2=S)ccc1O,0,0,?,5.6µM,?,
O=C(O)c1cc(Cl)c2c(c1)[C@@H]1C=CC[C@@H]1[C@H](c1ccc(S(=O)(=O)N3CCOCC3)cc1)N2,0,0,0,14.1µM,0,
COc1cc(NC(=O)c2ccccc2)c(OC)cc1NC(C)=O,0,0,0,?,0,
O=C(c1ccc(O)cc1)c1ccc(O)cc1O,0,0,0,0,-,
Cc1ccc(Cn2c(=O)c3ccccc3n3c(-c4ccccc4)nnc23)cc1,-,-,0,-,-,
COc1ccc(OC)c(CCNC(=O)Cn2ccc3cc(S(=O)(=O)N4CCCC4)ccc32)c1,0,0,0,0,-,
CN(C)c1ccc(NC(=O)CSCc2nc3c(nnn3Cc3ccc(F)cc3)c(=O)[nH]2)cc1,0,0,0,6.3µM,0,PR8 titer=0
CCOc1ccccc1CNC(=O)CCCC(=O)n1nc(C)c2ccccc21,0,0,0,?,?,
COc1ccc(/C=C(/NC(=O)c2ccccc2)C(=O)N2CCOCC2)cc1OC,0,0,0,?,0,
CCc1ccc2oc(-c3cc(N)cc(C)c3O)nc2c1,0,0,?,14.1µM,0,
O=C(Nc1cc(-c2nc3ncccc3o2)ccc1Cl)c1ccc([N+](=O)[O-])o1,0,0,0,0,-,
O=c1cc(O)c2sc3nc(-c4cccnc4)cc(C(F)(F)F)c3c2[nH]1,0,0,?,10µM,0,
Cc1ccc(NC(=O)CSc2nnc3c(n2)[nH]c2ccccc23)cc1,0,0,?,0,-,
Nc1c(/C=C2/C=CC(=O)C(O)=C2)c(=O)nc2sc(CC(=O)N3CCCCC3)nn12,0,0,0,14.1µM,0,
Cc1ccc(-c2ccc(/C=C3\SC(N4CCOCC4)=NC3=O)o2)cc1,0,0,0,-,-,
Cc1c(Cl)c([N+](=O)[O-])nn1CC(=O)N1CCCC1,0,0,0,?,0,
Cc1ccc(-n2nnnc2C(=Cc2ccc(N(C)C)cc2)c2nnnn2-c2ccc(C)cc2)cc1,0,0,0,0,-,
SMILES,AmpC no deterg,AMA1 RON2 block,AmpC inh detg,NS1 function inh,NS1 inh valid,others
Cc1noc(C)c1S(=O)(=O)NCCc1csc2nc(-c3ccc(F)cc3)nn12,-,-,0,-,-,
COC(=O)c1ccccc1NC(=O)Cn1c(=O)n(CCCC(=O)NCCc2ccc(OC)c(OC)c2)c(=O)c2ccccc21,-,-,0,-,-,
COc1ccc(CCNC(=O)CSc2nc(N)c(C#N)c(-c3cccs3)c2C#N)cc1OC,0,0,0,4.5µM,0,
O=C(CSc1nnnn1-c1ccc(Cl)cc1)NC(=O)Nc1ccc2c(c1)OCCO2,?,0,?,0,-,
Cc1ccc(NC(=S)NNc2ccc([N+](=O)[O-])cc2S(=O)(=O)Nc2ccccc2C(=O)O)cc1C,0,0,0,12.6µM,0,
O=C(Cc1c[nH]c2ccccc12)Nc1nc2ccccc2[nH]1,0,0,0,11.2µM,0,
Nc1c(/C=C2/C=CC(=O)C(O)=C2)c(=O)nc2sc(CC(=O)N3CCCC3)nn12,0,0,0,0,-,
CCCCC(=O)OCC(=O)Nc1ccc(C)c(F)c1,0,0,0,-,-,
CCOC(=O)C1CCN(C(=O)CSc2ccccc2)CC1,0,0,0,11µM,0,
CCN1CCN(CCNC(=O)c2ccc(CS(=O)(=O)c3c(Cl)cccc3Cl)o2)CC1,0,0,0,?,0,
O=C(NC1CC1)C1CCN(S(=O)(=O)c2ccc(Cl)c([N+](=O)[O-])c2)CC1,0,0,0,-,-,
COc1ccccc1C(=O)NC(=O)CSc1nc(C)cs1,0,0,?,-,-,
CCOC(=O)CSc1nc2ccc(N3CCOCC3)cc2c(=O)n1Cc1ccc2c(c1)OCO2,0,-,0,?,0,
CCOc1ccc(OCC)c(NS(=O)(=O)c2cccc3nsnc23)c1,0,0,0,?,0,
c1ccc(CC2CNc3ccccc3CN2)cc1 (stereo not given),0,0,0,0.89µM,0,
O=c1c2ccccc2c(-c2ccccc2)nn1-c1ccc(Cl)c(Cl)c1,0,0,0,0,-,
Cc1cc(C)c2c(c1)C1C=CCC1C(c1ccc(S(=O)(=O)N3CCOCC3)cc1)N2 (stereo not given),0,0,0,0,-,
O=C(Nc1ccc(Oc2ccc3ccccc3c2)cc1)c1ccco1,0,0,0,0,-,
CCC(=O)N1CCC2(CC1)Oc1ccc(Cl)cc1C(=O)C21CC(c2ccccc2)=NO1 (stereo not given),0,0,0,?,?,
O=C(CSc1nc(-c2ccccc2)c(-c2ccccc2)[nH]1)N1CCN(S(=O)(=O)c2ccccc2)CC1,0,0,0,3.55µM,0,
CCCN(CCC)C(=O)C(c1ccccc1)C1(O)CCCCC1 (stereo not given),-,0,-,-,-,
Cc1cc(C)nc(SCC(=O)c2ccc(O)c(O)c2)n1,0,0,0,?,-,
O=C(CSc1nc(=O)[nH]c2c1CCCC2)Nc1cc(C(F)(F)F)cc(C(F)(F)F)c1,0,0,0,-,-,
CCCc1cc(=O)n2[nH]c(C)nc2n1,0,0,0,0,-,
O=C(c1ccccc1)[C@H]1[C@H](c2ccccc2)[C@@]2(N=C(c3ccccc3)OC2=O)C2c3ccccc3C=NN21 (stereo not given in full),0,-,0,2.5µM,0,
Cn1c(/N=C/c2cccs2)nc2ccccc21,0,0,0,0,-,
